Data: article PMC5540273 (PLoS ONE, 2017)

What was measured:
Conditions in all cases: concentration: 1 μM, replicates: in singlicate; n = 1
EPHA3 = system: EPHA3
EPHA4 = system: EPHA4
EPHA5 = system: EPHA5
EPHA6 = system: EPHA6
EPHA7 = system: EPHA7
EPHA8 = system: EPHA8
EPHB1 = system: EPHB1
EPHB2 = system: EPHB2
EPHB3 = system: EPHB3
EPHB4 = system: EPHB4
EPHB6 = system: EPHB6
ERBB2 = system: ERBB2
ERBB3 = system: ERBB3
ERBB4 = system: ERBB4
ERK1 = system: T1, ERK1
T1 construct: gene MAPK3

ERK2 = system: T2, ERK2
T2 construct: gene MAPK1

ERK3 = system: T3, ERK3
T3 construct: gene MAPK6

ERK4 = system: T4, ERK4
T4 construct: gene MAPK4

ERK5 = system: T5, ERK5
T5 construct: gene MAPK7

ERK8 = system: T6, ERK8
T6 construct: gene MAPK15
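Further: KINOMEscan kinase panel screen.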

Compound	%Inh (EPHA3)	%Inh (EPHA4)	%Inh (EPHA5)	%Inh (EPHA6)	%Inh (EPHA7)	%Inh (EPHA8)	%Inh (EPHB1)	%Inh (EPHB2)	%Inh (EPHB3)	%Inh (EPHB4)	%Inh (EPHB6)	%Inh (ERBB2)	%Inh (ERBB3)	%Inh (ERBB4)	%Inh (ERK1)	%Inh (ERK2)	%Inh (ERK3)	%Inh (ERK4)	%Inh (ERK5)	%Inh (ERK8)
O=C(NCCNc1ccnc(Nc2ccc(F)cc2)n1)c1cc2ccccc2s1 [GSK1379874]	0%	0%	0%	0%	6%	18%	0%	0%	12%	0%	11%	1%	0%	51%	0%	0%	0%	3%	0%	0%
Nc1nccc(-c2c(-c3ccc(F)cc3)ncn2C2CCN(CC(F)(F)F)CC2)n1 [SB-236560]	0%	0%	0%	0%	0%	0%	0%	14%	0%	0%	44%	59%	4%	34%	0%	0%	0%	0%	0%	16%
O=C(NCCNc1ccnc(Nc2ccc(F)cc2)n1)Nc1ccccc1F [GSK1379880]	0%	6%	0%	0%	2%	21%	38%	0%	0%	0%	17%	9%	0%	38%	0%	0%	0%	8%	0%	0%
NS(=O)(=O)c1cccc(-c2ccc3ncc(N4CCOCC4)nc3c2)c1 [GSK1535721]	11%	8%	0%	8%	3%	11%	5%	6%	9%	17%	25%	32%	11%	1%	0%	0%	0%	0%	10%	0%
Cc1nnc(-c2ccc3ncc(-c4ccc(S(C)=O)cc4)n3c2)o1 (centres unmarked)	2%	8%	11%	22%	1%	1%	0%	18%	12%	0%	13%	65%	3%	0%	0%	0%	0%	0%	0%	0%
O=c1cc(N2CCOCC2)nc2n(Cc3cccc4ccccc34)ccn12 [GSK2333389]	0%	14%	0%	8%	5%	9%	10%	0%	11%	5%	12%	0%	0%	0%	3%	0%	0%	25%	0%	43%
CN1c2ccc(CNc3ccc(F)cc3)cc2-c2c(cnn2C)S1(=O)=O	0%	0%	0%	0%	0%	0%	0%	17%	0%	1%	0%	13%	9%	0%	0%	0%	0%	0%	0%	0%
CCc1ccnc(/C=C/c2n[nH]c3cc(Sc4ccccc4C(=O)NC)ccc23)c1	0%	1%	5%	0%	2%	7%	4%	0%	0%	0%	35%	2%	0%	21%	0%	5%	0%	9%	0%	0%
CCn1cnc2c(N)ncnc21 [GW345098]	0%	7%	16%	17%	3%	1%	7%	0%	17%	14%	25%	0%	10%	0%	2%	19%	0%	0%	2%	5%
Cc1ccc(NC(=O)c2ccnc(N3CCN(C)CC3)c2)cc1-c1ccc(C(=O)NCC2CC2)cc1 [GW775604]	0%	7%	0%	4%	0%	18%	0%	0%	7%	0%	0%	0%	0%	0%	0%	0%	0%	0%	0%	0%
